Test results from PubChem BioAssay.

Assay: compounds binding Alexa647 anti-His antibody – biochemical, small-molecule microarray, 635 nm fluorescence, artefact control for SMM control protein annotation, primary screen (AID 1128);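 further: score merges feature fluorescence with signal-to-noise for each printed compound spot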
Conditions: higher = more signal

Row | SMILES | composite z-score
1 | O=C1O[C@H](c2ccccc2)[C@H](c2ccccc2)N2[C@H]1[C@@H](C(=O)N1CCN(c3ncccn3)CC1)[C@]1(C(=O)Nc3ccccc31)[C@H]2c1ccc(OCCO)cc1 | 1.39
2 | C=CCNC(=O)[C@@H]1[C@H]2C(=O)O[C@H](c3ccccc3)[C@H](c3ccccc3)N2[C@H](c2ccc(OCCO)cc2)[C@@]12C(=O)Nc1ccccc12 | 0.797
3 | CC(C)C[C@@H]1NC(=O)[C@@H]2C[C@H](C(=O)NCCCCCC[N+](C)(C)C)[C@H](c3ccc(O)cc3)N2C1=O | 1.59
4 | CCCC[C@H]1OB(O)C[C@H]2C1=C(C)C[C@H]1C(=O)N(Cc3ccccc3)C(=O)[C@H]12 | 0.201
5 | COc1ccc(C#Cc2ccc3c(c2)[C@]2(C(=O)N3)[C@H](C(=O)NC[C@H](O)c3ccccc3)[C@H]3C(=O)O[C@H](c4ccccc4)[C@H](c4ccccc4)N3[C@@H]2c2ccc(OCCO)cc2)cc1 | 0.408
6 | COCCOC(=O)N1C(=O)[C@@]2(c3cc(C#CCNC(N)=O)ccc31)[C@H](c1ccc(O)cc1)N1[C@H](c3ccccc3)[C@H](c3ccccc3)OC(=O)[C@H]1[C@@H]2C(=O)Nc1nc2ccccc2s1 | 0.0698
7 | COC(=O)[C@@]1(Cc2ccccc2)[C@H]2c3cc(C(=O)N4CCCC4)n(Cc4ccc(C)o4)c3C[C@H]2CN1C(=O)c1ccccc1 | 0.195
8 | COc1cc2c(cc1OC)CN(C(=O)[C@@H]1[C@H]3C(=O)O[C@H](c4ccccc4)[C@H](c4ccccc4)N3[C@H](c3ccccc3OCCO)[C@@]13C(=O)Nc1ccc(C#CCNC(N)=O)cc13)CC2 | 1.62
9 | COC(=O)[C@@]1(Cc2ccc(OC)cc2)[C@H]2c3cc(C(=O)N(C)C)n(Cc4c(OC)[nH]cc(C)c4=O)c3C[C@H]2CN1C(=O)c1ccccc1 | -0.13
10 | COCCOC(=O)N1C(=O)[C@@]2(c3cc(C#CCCO)ccc31)[C@H](C(=O)NC[C@H](O)c1ccccc1)[C@H]1C(=O)O[C@H](c3ccccc3)[C@H](c3ccccc3)N1[C@@H]2c1ccc(O)cc1 | 1.69
11 | COC(=O)[C@]1(Cc2ccccc2N=[N+]=[N-])N=C(c2ccc(OCCCO)cc2)O[C@@H]1c1ccccc1N=[N+]=[N-] | 2.87
12 | [N-]=[N+]=NCc1ccccc1[C@@H]1OC(c2ccc(OCCCO)cc2)=N[C@]1(Cc1ccccc1N=[N+]=[N-])C(=O)NCc1ccccc1 | 0.512
13 | Cc1ccc(S[C@]2(C(=O)NC3CC3)CC(=O)N(C3CCCCC3)[C@@H]2c2ccc(CO)cc2I)cc1 | 0.104
14 | CC(C)NC(=O)[C@@H]1c2ccccc2C(=O)N(Cc2ccccc2)[C@H]1c1ccc(CO)cc1 | 0.166
15 | [N-]=[N+]=NCc1ccccc1[C@H]1OC(c2ccc(OCCCO)cc2)=N[C@@]1(CCS(=O)(=O)c1ccccc1)C(=O)N1CCOCC1 | 0.997
16 | COc1cc(C(O)C2C=CC3C(=O)N(c4ccccc4)C(=O)C3N2Nc2ccc(C#N)cc2)cc(OC)c1OC (stereo unspecified) | 2.58
17 | O=C1C2C=CC(C(O)c3ccc(B(O)O)cc3)N(Nc3ccccc3)C2C(=O)N1c1ccccc1 (stereo unspecified) | 0.56
18 | NCCCCCCNC(=O)[C@H]1C[C@H]2C(=O)NCC(=O)N2[C@H]1c1cccc(OCCO)c1 | 0.869

Row | SMILES | composite z-score
19 | COc1cccc(C(=O)O[C@H]2CC[C@]3(C)C4=C(CCC3C2(C)C)[C@]2(C)CC[C@H]([C@H](C)CCCC(C)C)[C@@]2(C)CC4)c1 (stereo partly specified) | 0.0291
20 | CCOC(=O)C[C@H]1[C@H](OC(=O)Cc2ccc3c(c2)OCO3)[C@@H](NC(=O)c2ccc(-c3ccccc3)cc2)c2cc(OCCCO)ccc2N1C(=O)c1ccccc1 | 0.18
21 | O=C1OCCC=C[C@H]2OC34C=CCN(Cc5ccccc5)C(=O)[C@H]3N(CCCCCO)C(=O)[C@@H]4C12 (stereo partly specified) | 0.206
22 | CS(=O)(=O)CCOC(=O)C1=CC(CCCO)=CC(c2cccs2)N(Cc2cc3c(cc2Br)OCO3)C=C1C(=O)OCCS(C)(=O)=O (stereo unspecified) | 1.16
23 | O=C1O[C@@H](c2ccccc2)[C@@H](c2ccccc2)N2[C@@H](c3ccc(OCCO)cc3)[C@]3(C(=O)Nc4ccc(C#CC5=CCCCC5)cc43)[C@@H](C(=O)O)[C@H]12 | 1.42
24 | C=CC[C@@]1(C(=O)NCC(O)CO)N=C(c2ccc(OCCCO)cc2)O[C@@H]1c1ccccc1N=[N+]=[N-] (stereo partly specified) | 2.92
25 | NC(=O)NCC#Cc1ccc2c(c1)[C@]1(C(=O)N2)[C@H](C(=O)NC[C@H](O)c2ccccc2)[C@H]2C(=O)O[C@H](c3ccccc3)[C@H](c3ccccc3)N2[C@@H]1c1ccc(O)cc1 | 0.489
26 | CC(=O)NCCCC[C@@H]1NC(=O)[C@H]2C[C@@H](C(=O)NCCCCCC[N+](C)(C)C)[C@@H](c3cccc(OCCO)c3)N2C1=O | 0.627
27 | COC(=O)[C@@]1(Cc2ccc(F)cc2)[C@H]2c3cc(C(=O)N(C)C)n(CCc4ccccn4)c3C[C@H]2CN1C(=O)c1ccccc1 | 1.47
28 | CN(C)CCCNC(=O)[C@@]1(Cc2ccccc2I)c2ccccc2C(=O)N(Cc2ccccc2C(F)(F)F)[C@H]1c1ccc(CO)cc1 | 0.984
29 | NC(=O)NCC#Cc1ccc2c(c1)[C@]1(C(=O)N2)[C@H](C(=O)N2CCCCCCC2)[C@H]2C(=O)O[C@H](c3ccccc3)[C@H](c3ccccc3)N2[C@@H]1c1ccc(OCCO)cc1 | -0.132
30 | O=C(O)[C@@]1(Cc2ccccc2)N=C(c2ccc(OCCCO)cc2)O[C@H]1c1ccccc1 | 1.31
31 | CCOC(=O)C1=CCC(c2ccc([N+](=O)[O-])cc2)N(S(=O)(=O)c2ccc(C)cc2)C1 (stereo unspecified) | 0.711
32 | COCCOC(=O)N1C(=O)[C@@]2(c3cc(C#CCCO)ccc31)[C@H](c1ccc(O)cc1)N1[C@H](c3ccccc3)[C@H](c3ccccc3)OC(=O)[C@H]1[C@@H]2C(N)=O | 3.05
33 | COc1ccc(C(O)C2C=CC3C(=O)NC(=O)C3N2Nc2ccccn2)cc1OCc1ccccc1 (stereo unspecified) | 0.834
34 | O=C1OCC=C[C@H]2OC34C=CCN(c5ccc6ccccc6c5)C(=O)[C@H]3N(CCCO)C(=O)[C@@H]4[C@@H]12 (stereo partly specified) | -0.349
35 | CCC[C@@H]1C=C(C(=O)O)[C@H](c2ccc(C)cc2)N1S(=O)(=O)c1ccc(C)cc1 | 1.65
36 | COC(=O)c1ccc(C23CC2(C(NP(=O)(c2ccccc2)c2ccccc2)c2ccccc2)C3)cc1 (stereo unspecified) | 2.12
